“And” between values parts separate entries of the source, which are not always exact repeats. Equal values may be shown once. Compounds without any hit were thinned out: in the full panel of roughly 79,000, 15% have a hit. Values without a mark were called inactive. The source made the active and inactive calls. Cut-off read from the data, not from the text of the source: active = growth inhibition above about 70%; inactive = the rest.
Key:
[1] = NCI Yeast Anticancer Drug Screen. Data for the rad50 strain (AID 155);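 note: 0% = growth of vehicle-only cultures of the same strain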; conditions: S. cerevisiae rad50 strain growth inhibition; at 50.0 µM; hits give high values
How it was run: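 Vehicle-treated cultures provide the reference for the growth inhibition reported for compound-exposed, repair-deficient yeast.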

[2] = NCI Yeast Anticancer Drug Screen. Data for the mec2-1 strain (AID 157); conditions: S. cerevisiae mec2-1 strain, at 50.0 µM, hits give high values
How it was run: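 Using mec2-1 yeast: add compound, measure growth, express inhibition versus vehicle-treated cultures.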

[3] = NCI Yeast Anticancer Drug Screen. Data for the sgs1 mgt1 strain (AID 161);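 note: 0% = growth of cultures given vehicle only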; conditions: S. cerevisiae sgs1 mgt1 strain, at 50.0 µM, hits give high values
How it was run: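 Yeast cells carrying a defined DNA-repair defect were exposed to test compounds. Growth inhibition was measured relative to vehicle-treated controls.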

[4] = NCI Yeast Anticancer Drug Screen. Data for the cln2 rad14 strain (AID 165);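 note: 0% = growth equal to vehicle treated cultures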; conditions: S. cerevisiae cln2 rad14 strain, at 50.0 µM, hits give high values
How it was run: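 Yeast strain cln2 rad14, bearing defects in cell cycle control and DNA repair, serves as the test system; values reflect growth inhibition compared with vehicle.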

[5] = NCI Yeast Anticancer Drug Screen. Data for the bub3 strain (AID 167); conditions: S. cerevisiae bub3 mutant strain, at 50.0 µM, hits give high values
How it was run: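 Mutant yeast screening strain plus compound; vehicle-treated cultures serve as the 0% inhibition reference.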

[6] = NCI Yeast Anticancer Drug Screen. Data for the mlh1 rad18 strain (AID 175); conditions: S. cerevisiae mlh1 rad18 strain growth inhibition; at 50.0 µM; hits give high values
How it was run: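 Steps: expose repair-defective yeast to compound; measure growth; express inhibition against vehicle-treated controls.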

Row | Structure (SMILES) | growth inhibition [1] | growth inhibition [2] | growth inhibition [3] | growth inhibition [4] | growth inhibition [5] | growth inhibition [6]
1 | C[N+]1(CCCl)CCc2cc([N+](=O)[O-])ccc2C1 (configuration not stated) | -25.1% | -84.7% | -24.9% | -16.1% | -12.6% | -9.8%
2 | CC1(C)CC(=O)CC(C)(C)C1 | -25.6% | -12.2% | -1.65% | 4.35% | -13.2% | -11.2%
3 | CC1CCC2NCCNC2C1 (configuration not stated) | 2.45% | 6.65% | -8.9% | 5.35% | 0.65% | 23.4%
4 | CN1CCOC(c2ccccc2)c2ccsc2CC1 (configuration not stated) | 17.2% | -5% | 35.2% | 0% | 9.4% | 16.8%
5 | CCCCN1CCC2(CC1)COCc1ccccc12 | 57.2% | 34.3% | 42% | 28.7% | 54.9% | 44.1%
6 | O=P1(C(Cl)Cl)OCCCO1 | -9.35% | 10.7% | -2.65% | -10.2% | -0.15% | -0.15%
7 | CC1CC(C)(O)CC(C(O)CC2CC(=O)NC(=O)C2)C1=O (configuration not stated) | 55.9% | 51% | 48.2% | 56.1% | 67% | 68.2%
8 | COP(=O)(OC)/C(=C/c1c[nH]c2ccccc12)C(=O)O | -12.7% | -71.6% | -55.9% | -34.9% | -20.7% | -32.2%
9 | CC(C)(C)OC(=O)NCC(=O)NC(CSC(c1ccccc1)c1ccccc1)C(=O)NCC(=O)O (configuration not stated) | 8.45% | 7.3% | 11% | -6.35% | -4.9% | 15.1%
10 | O=C(O)[C@@H](Cl)[C@@H](Cl)C(=O)O | 30.7% | -11.4% | 22.9% | 6.7% | 9.55% | 17.9%
11 | O=C(NC(=S)N1CC1)c1ccccc1 | -13.9% | -43.4% | -7% | -7.8% | -26.4% | -36.3%
12 | CCC1(CC)C(=O)C=CNC1=O | 17.6% | -20.6% | 11.7% | 1.1% | -8.15% | 8.15%
13 | C=C1CCC2CC1C2(C)C (configuration not stated) (tested in a mixture with another compound) | 7.95% | -14.2% | -5.7% | -2.7% | 5.85% | -23.9%
14 | COc1ccc(C(C)N)cc1 (configuration not stated) | -47.4% | -5.3% | -10.4% | -11.2% | -4.3% | -2.9%
15 | NC1(P(=O)(O)O)CCCCC1 | 2.5% | -3% | -22.4% | -52% | -31.6% | -10.5%
16 | CC1CC2C(CCC3(C)C2CC2(CC2)C3(C)O)C2(C)CCC(O)CC12O (configuration not stated) | 12.6% | 8.55% | 19.9% | -50% | -7.35% | 1.9%
17 | CCC[CH2][Sn]([CH2]CCN(C)C)([CH2]CCN(C)C)[CH2]CCN(C)C | 38.5% | 8.4% | 12.8% | 15.2% | -1.95% | 28.2%
18 | C/C=C1/CN2CCC34C(=C(C(=O)OC)C1CC23)Nc1ccc(O)cc14 (configuration not stated) | 2.9% | 2.3% | 27.7% | -4.05% | 1.65% | -61%
19 | O=c1oc2ccccc2c(O)c1C(c1cnc2ccccc2c1)c1c(O)c2ccccc2oc1=O | 33.4% | 40.2% | 12.7% | 26.2% | -5.7% | 47%

Row | Structure (SMILES) | growth inhibition [1] | growth inhibition [2] | growth inhibition [3] | growth inhibition [4] | growth inhibition [5] | growth inhibition [6]
20 | CC(=O)C1C=NCCN=CC(C(C)=O)C(C)=NCCCN=C1C.[Ni] (configuration not stated) | 10.7% | 4.3% | 14.4% | -2.2% | 8.7% | 18.5%
21 | COc1ccc(C(=O)C(CC2C(=O)NC(=O)NC2=O)c2ccc(OC)cc2)cc1 (configuration not stated) | -7.65% | -8.65% | -22.9% | -17.1% | -19.1% | -19.1%
22 | CCOP(=O)(OCC)/C(C#N)=C/c1cc(O)ccc1O | -34.2% | -35.1% | -51.9% | -10.2% | -47.9% | -45.8%
23 | C/C=C/CC1(CCC(C)C)C(=O)NC(=O)NC1=O | 24.4% and 26.9% | 8.05% and -0.65% | 9.9% and 4.75% | -19.1% and -4.55% | -5.4% and -2.35% | 10.3% and 17.4%
24 | CC(=O)Nc1ncc2ccccc2c1-c1ccc(NC(=O)CCN(CCCl)CCCl)cc1 | 84.5% (active) | -0.45% | 12.2% | -30.1% | 17.6% | -9.2%
25 | C/C=C(\C)C(=O)OC1CCN2CC=C(COC(=O)C(O)(C(C)O)C(C)(C)O)C12 (configuration not stated) | 12.3% | 2.3% | 2.5% | 4.85% | 6.25% | -0.55%
26 | CCOC(=O)C(=O)CC(=O)[C@H]1CC[C@H]2[C@@H]3CC[C@@H]4C[C@H](O)CC[C@]4(C)[C@H]3C(=O)C[C@]12C | 30.6% | 15.3% | 40.8% | 37.5% | -3.8% | 34.7%
27 | CC1CCC2N(C1)CC1C3(O)CC45OC6(O)C(O)CCC4(C)C6CCC5C3(O)CC(O)C1(O)C2(C)O (configuration not stated) | -19.9% and -2.1% | -17.9% and -31.1% | -2.9% and -17.4% | -21.6% and 9.15% | -31.2% and -0.4% | 6.5% and -15.3%
28 | Cc1cc(C(C)(C)c2cc(C)c(O)c(C)c2)cc(C)c1O | 12.6% | -41.1% | -6.9% | 27.4% | -17.6% | -12.3%
29 | CCN(CC)P1(=O)OP(=O)(N(CC)CC)OP(=O)(N(CC)CC)O1 (configuration not stated) | -0.5% | 7% | 11.8% | 14.3% | -9.7% | -11.6%
30 | O=[P+](O)O[P+](=O)O.O=[P+](O)O[P+](=O)O.O=[P+](O)O[P+](=O)O.O=[P+](O)O[P+](=O)O.[Cl][Pt].[Cl][Pt] | -2.05% | 27.8% | 26.2% | -32.5% | 18.1% | 12.9%
31 | CCOP(O)(=S)OCC.[Yb] | 22.4% | -2.45% | -1.1% | -22.7% | -1.35% | -7.4%
32 | O=C(CC(=O)C(F)(F)C(F)(F)C(F)(F)F)c1ccco1.[Ni] | 17.2% | 3.8% | 27.9% | -9.9% | 2% | 34.6%
33 | CCCCCCCCCC[As](=O)(O)O | 41.8% | 22.2% | 8.6% | 21.9% | 18.9% | 16.9%
34 | CCOC(=O)C(=O)C1CCNC1=O (configuration not stated) | 9.2% | 3.35% | -4.45% | -0.25% | -3.65% | 24.5%
35 | CCC(C(=O)NC1CN2CCC1CC2)c1ccccc1 (configuration not stated) | -6.25% | -23.3% | -27.4% | -3.15% | -2.6% | -13.2%
36 | CC(C)CCCC(C)C1CCC2C3CC=C4CC(OC(=O)CN5CC5)CCC4(C)C3CCC12C (configuration not stated) | -0.3% | -2.65% | -4.85% | -6.85% | 18.8% | 3.2%
37 | S=c1[nH]c2ccccc2[nH]1.[Zn+2] | 13.2% | 10.3% | 18.2% | 10.2% | -21.4% | -5.35%

Source: PubChem BioAssay (NCI)
